# ± gives the standard deviation of the averaged measurements. The full data set covers some 6,500 targets. This sample favours those with the largest changes.
# Compound: Nc1ncnc2c1ncn2[C@@H]1O[C@H](COP(=O)(O)OP(=O)(O)OP(=O)(O)O)[C@@H](O)[C@H]1O [adenosine triphosphate]
# Assay: NP40-soluble protein abundance relative to vehicle (solubility fold change) (ratio); higher = more soluble protein in presence of ATP
# In short: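 Jurkat crude lysate (Dounce-homogenised) was treated with eight concentrations from 0.1 to 10 mM for 10 min at room temperature, then 3 min at 37 °C. It was solubilised with 0.8% NP40 and benzonase (60 min, 4 °C) and ultracentrifuged, and the supernatant was TMT-labelled for LC-MS/MS. Intensities were vsn-normalised, and the value is the fold change against the NP40-processed vehicle per replicate, from three independent experiments.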
# UniProt Q92834, sequence (Q92834 whole entry): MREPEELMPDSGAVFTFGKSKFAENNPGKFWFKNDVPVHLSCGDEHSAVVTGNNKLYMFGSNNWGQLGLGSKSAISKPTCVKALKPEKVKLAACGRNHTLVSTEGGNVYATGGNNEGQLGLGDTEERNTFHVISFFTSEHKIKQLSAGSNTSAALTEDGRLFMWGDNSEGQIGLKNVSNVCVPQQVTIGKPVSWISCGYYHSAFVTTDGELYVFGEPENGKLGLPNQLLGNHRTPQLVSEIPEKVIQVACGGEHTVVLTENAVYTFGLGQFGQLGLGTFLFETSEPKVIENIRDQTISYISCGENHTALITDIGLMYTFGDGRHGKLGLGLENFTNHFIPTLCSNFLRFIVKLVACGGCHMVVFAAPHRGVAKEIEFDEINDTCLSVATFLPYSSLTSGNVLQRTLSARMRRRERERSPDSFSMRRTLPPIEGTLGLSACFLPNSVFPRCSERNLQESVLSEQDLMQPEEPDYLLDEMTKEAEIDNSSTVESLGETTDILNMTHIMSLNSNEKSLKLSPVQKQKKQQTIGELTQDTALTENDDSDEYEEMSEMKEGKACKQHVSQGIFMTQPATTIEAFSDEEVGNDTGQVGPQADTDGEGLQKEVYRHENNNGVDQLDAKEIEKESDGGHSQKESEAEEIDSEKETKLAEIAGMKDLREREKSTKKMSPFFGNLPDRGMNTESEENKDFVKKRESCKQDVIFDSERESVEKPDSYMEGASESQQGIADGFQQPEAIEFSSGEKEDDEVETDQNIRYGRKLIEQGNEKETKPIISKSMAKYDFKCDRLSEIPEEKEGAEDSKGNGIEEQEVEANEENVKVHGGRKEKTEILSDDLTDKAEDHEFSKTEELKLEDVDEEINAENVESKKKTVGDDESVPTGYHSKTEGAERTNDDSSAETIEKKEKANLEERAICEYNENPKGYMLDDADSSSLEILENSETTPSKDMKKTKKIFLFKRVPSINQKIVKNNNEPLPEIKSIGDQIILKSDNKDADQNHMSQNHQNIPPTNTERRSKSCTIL
# UniProt Q9BUQ8, sequence (Q9BUQ8 whole entry): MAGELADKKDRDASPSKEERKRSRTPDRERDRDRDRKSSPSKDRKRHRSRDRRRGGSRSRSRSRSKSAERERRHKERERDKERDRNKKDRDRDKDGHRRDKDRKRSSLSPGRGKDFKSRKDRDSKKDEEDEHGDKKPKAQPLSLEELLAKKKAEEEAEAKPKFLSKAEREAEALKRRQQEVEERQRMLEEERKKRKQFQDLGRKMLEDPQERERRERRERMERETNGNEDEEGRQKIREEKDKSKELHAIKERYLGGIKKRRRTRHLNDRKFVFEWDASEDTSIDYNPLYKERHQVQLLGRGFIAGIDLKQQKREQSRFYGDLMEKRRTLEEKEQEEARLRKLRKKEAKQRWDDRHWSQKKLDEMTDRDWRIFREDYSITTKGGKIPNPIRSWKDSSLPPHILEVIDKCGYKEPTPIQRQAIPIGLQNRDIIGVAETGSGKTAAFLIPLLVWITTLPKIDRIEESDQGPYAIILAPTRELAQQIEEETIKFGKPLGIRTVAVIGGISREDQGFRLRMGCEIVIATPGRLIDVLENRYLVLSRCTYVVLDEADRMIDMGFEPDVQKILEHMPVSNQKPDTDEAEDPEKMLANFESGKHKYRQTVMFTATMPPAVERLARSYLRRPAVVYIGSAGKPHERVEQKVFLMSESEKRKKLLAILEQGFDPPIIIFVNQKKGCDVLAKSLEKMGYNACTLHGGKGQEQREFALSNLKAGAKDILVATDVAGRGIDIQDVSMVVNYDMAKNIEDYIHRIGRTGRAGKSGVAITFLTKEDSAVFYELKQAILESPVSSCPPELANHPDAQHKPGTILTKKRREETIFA
# UniProt Q9C073, sequence (Q9C073 whole entry): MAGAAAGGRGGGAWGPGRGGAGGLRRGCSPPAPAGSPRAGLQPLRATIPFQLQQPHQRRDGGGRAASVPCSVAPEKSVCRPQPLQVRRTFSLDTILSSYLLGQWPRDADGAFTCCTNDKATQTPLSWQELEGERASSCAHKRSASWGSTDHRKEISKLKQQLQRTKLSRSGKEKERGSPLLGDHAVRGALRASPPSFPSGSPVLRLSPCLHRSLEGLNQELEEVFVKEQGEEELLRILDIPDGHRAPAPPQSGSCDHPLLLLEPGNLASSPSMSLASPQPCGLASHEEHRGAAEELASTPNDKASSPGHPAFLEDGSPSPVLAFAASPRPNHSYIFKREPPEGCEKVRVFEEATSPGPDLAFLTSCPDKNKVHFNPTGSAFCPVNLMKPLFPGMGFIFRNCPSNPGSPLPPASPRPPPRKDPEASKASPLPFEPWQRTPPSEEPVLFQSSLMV
# UniProt Q9HCM7, sequence (Q9HCM7 whole entry): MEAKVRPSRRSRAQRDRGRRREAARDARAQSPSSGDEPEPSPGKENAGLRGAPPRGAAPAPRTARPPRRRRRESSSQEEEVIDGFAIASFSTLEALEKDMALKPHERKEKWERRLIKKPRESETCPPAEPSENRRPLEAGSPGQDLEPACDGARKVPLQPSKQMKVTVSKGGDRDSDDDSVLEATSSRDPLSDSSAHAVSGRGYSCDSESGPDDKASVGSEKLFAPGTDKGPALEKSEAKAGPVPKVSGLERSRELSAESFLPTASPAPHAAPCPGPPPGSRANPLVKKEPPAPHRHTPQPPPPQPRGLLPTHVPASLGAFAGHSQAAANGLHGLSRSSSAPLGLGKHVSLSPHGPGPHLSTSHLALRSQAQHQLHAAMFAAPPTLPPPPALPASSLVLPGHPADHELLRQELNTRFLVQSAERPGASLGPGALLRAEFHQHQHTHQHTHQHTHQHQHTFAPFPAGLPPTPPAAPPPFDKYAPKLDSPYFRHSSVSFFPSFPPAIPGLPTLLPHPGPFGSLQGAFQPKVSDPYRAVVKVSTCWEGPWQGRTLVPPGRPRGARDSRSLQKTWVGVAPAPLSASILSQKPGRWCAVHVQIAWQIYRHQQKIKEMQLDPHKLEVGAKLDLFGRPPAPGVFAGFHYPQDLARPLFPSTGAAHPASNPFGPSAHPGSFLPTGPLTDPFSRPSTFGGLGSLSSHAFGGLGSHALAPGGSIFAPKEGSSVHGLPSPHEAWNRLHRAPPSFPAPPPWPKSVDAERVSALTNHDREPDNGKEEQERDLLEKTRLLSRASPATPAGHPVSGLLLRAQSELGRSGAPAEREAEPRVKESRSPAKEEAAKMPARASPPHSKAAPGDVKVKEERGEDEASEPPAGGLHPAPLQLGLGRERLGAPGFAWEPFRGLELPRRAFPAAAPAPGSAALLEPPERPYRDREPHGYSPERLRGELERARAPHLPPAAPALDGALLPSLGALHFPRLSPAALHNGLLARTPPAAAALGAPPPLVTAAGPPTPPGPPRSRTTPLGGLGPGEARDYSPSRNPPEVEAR
# UniProt Q9H5N1, sequence (Q9H5N1 whole entry): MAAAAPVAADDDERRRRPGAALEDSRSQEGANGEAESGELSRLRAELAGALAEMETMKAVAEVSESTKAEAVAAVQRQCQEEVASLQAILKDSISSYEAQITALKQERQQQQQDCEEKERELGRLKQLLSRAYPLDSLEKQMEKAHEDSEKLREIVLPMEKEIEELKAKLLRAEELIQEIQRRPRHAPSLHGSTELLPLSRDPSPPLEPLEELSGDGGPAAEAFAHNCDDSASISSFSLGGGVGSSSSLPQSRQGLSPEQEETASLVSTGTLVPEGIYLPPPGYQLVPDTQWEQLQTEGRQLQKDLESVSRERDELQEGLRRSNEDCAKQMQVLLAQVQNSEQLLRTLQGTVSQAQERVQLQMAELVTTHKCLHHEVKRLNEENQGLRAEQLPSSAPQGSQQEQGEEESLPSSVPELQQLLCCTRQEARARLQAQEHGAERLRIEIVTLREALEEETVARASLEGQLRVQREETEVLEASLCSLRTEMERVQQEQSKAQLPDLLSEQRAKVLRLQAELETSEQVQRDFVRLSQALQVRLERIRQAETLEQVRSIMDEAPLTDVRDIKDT
# UniProt Q9UBK8, sequence (Q9UBK8 whole entry): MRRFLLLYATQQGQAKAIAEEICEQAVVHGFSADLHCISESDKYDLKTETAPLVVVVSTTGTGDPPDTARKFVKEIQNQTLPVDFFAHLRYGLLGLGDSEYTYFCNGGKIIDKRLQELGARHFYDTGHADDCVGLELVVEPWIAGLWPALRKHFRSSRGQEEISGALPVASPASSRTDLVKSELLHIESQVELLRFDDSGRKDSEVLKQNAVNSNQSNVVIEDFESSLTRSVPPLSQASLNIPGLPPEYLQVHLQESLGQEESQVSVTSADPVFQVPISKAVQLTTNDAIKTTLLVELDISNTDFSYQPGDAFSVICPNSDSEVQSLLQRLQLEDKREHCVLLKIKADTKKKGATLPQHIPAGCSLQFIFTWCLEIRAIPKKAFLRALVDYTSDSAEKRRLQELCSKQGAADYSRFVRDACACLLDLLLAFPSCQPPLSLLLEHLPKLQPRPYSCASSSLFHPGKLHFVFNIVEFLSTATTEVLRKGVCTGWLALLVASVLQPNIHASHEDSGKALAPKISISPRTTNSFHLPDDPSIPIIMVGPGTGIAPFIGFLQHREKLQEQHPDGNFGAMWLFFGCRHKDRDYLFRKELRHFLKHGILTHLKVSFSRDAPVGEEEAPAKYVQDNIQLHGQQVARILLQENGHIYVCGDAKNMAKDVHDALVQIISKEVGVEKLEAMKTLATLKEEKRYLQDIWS
# UniProt Q96IX5, sequence (Q96IX5 whole entry): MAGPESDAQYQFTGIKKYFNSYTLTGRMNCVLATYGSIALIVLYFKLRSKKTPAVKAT
# UniProt Q9HAN9, sequence (Q9HAN9 whole entry): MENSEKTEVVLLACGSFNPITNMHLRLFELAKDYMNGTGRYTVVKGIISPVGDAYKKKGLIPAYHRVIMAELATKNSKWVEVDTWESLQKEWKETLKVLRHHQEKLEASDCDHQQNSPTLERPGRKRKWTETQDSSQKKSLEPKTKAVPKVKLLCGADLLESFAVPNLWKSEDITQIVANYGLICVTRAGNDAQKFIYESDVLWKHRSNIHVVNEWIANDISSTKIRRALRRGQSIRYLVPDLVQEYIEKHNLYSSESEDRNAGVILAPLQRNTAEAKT
Target,NP40-soluble protein abundance (concentration: 1mM),NP40-soluble protein abundance (concentration: 2mM),NP40-soluble protein abundance (concentration: 4mM),NP40-soluble protein abundance (concentration: 6mM),NP40-soluble protein abundance (concentration: 8mM),NP40-soluble protein abundance (concentration: 10mM)
UniProt Q9NQW7-3,1.01 ± 0.044,0.994 ± 0.029,0.968 ± 0.044,0.976 ± 0.052,0.991 ± 0.043,0.966 ± 0.036
ATP13A1 (UniProt Q9HD20),1.01 ± 0.1,1 ± 0.06,1.01 ± 0.064,0.951 ± 0.086,1 ± 0.041,0.978 ± 0.03
UniProt Q96P11-2,1.05 ± 0.039,1.05 ± 0.03,1.11 ± 0.058,1.09 ± 0.068,1.13 ± 0.083,1.18 ± 0.072
UniProt Q9GZP9|I3L1T3,0.935 ± 0.091,0.903 ± 0.083,0.946 ± 0.13,0.887 ± 0.12,0.944 ± 0.068,0.916 ± 0.11
SACS (UniProt Q9NZJ4),1.09 ± 0.08,1.04 ± 0.072,1.08 ± 0.056,0.991 ± 0.075,1.102 ± 0.01,1.05 ± 0.042
COG8 (UniProt Q96MW5),0.938 ± 0.057,0.917 ± 0.029,0.937 ± 0.048,0.898 ± 0.068,0.902 ± 0.06,0.975 ± 0.054
UniProt Q8WX93|Q8WX93-3|Q8WX93-4|Q8WX93-5|Q8WX93-8,0.978 ± 0.024,0.966 ± 0.046,1.01 ± 0.026,0.97 ± 0.042,0.971 ± 0.044,0.986 ± 0.036
UniProt Q9UBK8|Q9UBK8-2,0.946 ± 0.042,1.01 ± 0.066,0.941 ± 0.058,0.97 ± 0.068,0.973 ± 0.028,0.978 ± 0.08
PAFAH2 (UniProt Q99487),1 ± 0.098,1.01 ± 0.074,0.978 ± 0.053,1 ± 0.27,0.992 ± 0.05,1.02 ± 0.064
PXDN (UniProt Q92626),1.06 ± 0.1,1.03 ± 0.067,1.09 ± 0.06,1.05 ± 0.049,1.04 ± 0.074,1.06 ± 0.1
UniProt Q9UBS0,1.1 ± 0.063,1.11 ± 0.082,1.12 ± 0.088,1.05 ± 0.053,1.15 ± 0.14,1.09 ± 0.11
MRPL16 (UniProt Q9NX20),1.17 ± 0.12,1.08 ± 0.11,1.06 ± 0.16,1.11 ± 0.38,1.08 ± 0.18,0.981 ± 0.14
FAM117A (UniProt Q9C073),1.04 ± 0.03,0.992 ± 0.02,0.999 ± 0.039,1.01 ± 0.025,0.972 ± 0.053,0.972 ± 0.024
TM9SF3 (UniProt Q9HD45),1.04 ± 0.12,1.03 ± 0.1,1.01 ± 0.079,0.946 ± 0.12,1.05 ± 0.099,1.01 ± 0.097
UniProt Q96HN2-2|Q96HN2,0.919 ± 0.042,0.934 ± 0.051,0.898 ± 0.025,0.939 ± 0.052,0.911 ± 0.017,0.934 ± 0.01
UniProt Q9NUQ7|D6RA67,1.09 ± 0.15,1.07 ± 0.13,1.05 ± 0.093,0.95 ± 0.18,1.08 ± 0.072,1.02 ± 0.091
VPS37B (UniProt Q9H9H4),0.992 ± 0.11,0.958 ± 0.12,0.967 ± 0.057,0.983 ± 0.12,0.946 ± 0.073,0.887 ± 0.13
MRPS31 (UniProt Q92665),0.994 ± 0.058,0.93 ± 0.066,0.871 ± 0.062,0.923 ± 0.14,0.865 ± 0.088,0.857 ± 0.073

Target,NP40-soluble protein abundance (concentration: 1mM),NP40-soluble protein abundance (concentration: 2mM),NP40-soluble protein abundance (concentration: 4mM),NP40-soluble protein abundance (concentration: 6mM),NP40-soluble protein abundance (concentration: 8mM),NP40-soluble protein abundance (concentration: 10mM)
DDX23 (UniProt Q9BUQ8),1.14 ± 0.052,1.23 ± 0.1,1.38 ± 0.13,1.52 ± 0.21,1.69 ± 0.17,1.81 ± 0.2
UniProt Q96JM3,1.02 ± 0.043,1.02 ± 0.042,1.03 ± 0.048,1.12 ± 0.037,1.1 ± 0.039,1.12 ± 0.025
UniProt Q9BZ23|Q9BZ23-3|Q9BZ23-4,0.958 ± 0.079,0.995 ± 0.08,0.937 ± 0.054,0.914 ± 0.05,0.882 ± 0.11,0.91 ± 0.05
UniProt Q969M3|Q969M3-3,0.981 ± 0.16,0.97 ± 0.19,0.974 ± 0.22,0.987 ± 0.24,0.961 ± 0.19,0.996 ± 0.19
RABEP2 (UniProt Q9H5N1),0.967 ± 0.062,0.941 ± 0.036,0.929 ± 0.035,0.956 ± 0.046,0.905 ± 0.011,0.901 ± 0.039
DDX18 (UniProt Q9NVP1),1.21 ± 0.029,1.3 ± 0.024,1.503 ± 0.0076,1.74 ± 0.035,2.07 ± 0.024,2.36 ± 0.16
UniProt Q9H0S4|Q9H0S4-2,1.18 ± 0.12,1.23 ± 0.072,1.44 ± 0.03,1.5 ± 0.09,1.79 ± 0.073,1.99 ± 0.11
UniProt Q96EZ8|Q96EZ8-2|Q96EZ8-3,1.08 ± 0.04,1.06 ± 0.053,1.08 ± 0.013,1.09 ± 0.093,1.14 ± 0.038,1.18 ± 0.044
UniProt Q96B36|Q96B36-3,0.861 ± 0.098,0.826 ± 0.085,0.765 ± 0.029,0.826 ± 0.091,0.747 ± 0.071,0.693 ± 0.12
DSCC1 (UniProt Q9BVC3),1.04 ± 0.038,1.06 ± 0.011,1.03 ± 0.018,1.01 ± 0.021,1.077 ± 0.0062,1.05 ± 0.037
LUC7L (UniProt Q9NQ29),2.7 ± 0.14,2.9 ± 0.11,2.86 ± 0.17,3.28 ± 0.17,2.93 ± 0.17,3.11 ± 0.15
RPGR (UniProt Q92834),1.03 ± 0.099,1.08 ± 0.039,1.05 ± 0.036,1.07 ± 0.067,1.067 ± 0.0066,1.05 ± 0.013
UniProt Q9HCM7,1.71 ± 0.25,1.84 ± 0.31,2.2 ± 0.52,2.13 ± 0.52,2.62 ± 0.69,2.78 ± 0.79
UniProt Q96KB5|Q96KB5-2,1 ± 0.038,0.98 ± 0.051,0.964 ± 0.031,0.949 ± 0.083,0.958 ± 0.042,0.965 ± 0.039
NMNAT1 (UniProt Q9HAN9),1.33 ± 0.36,3.44 ± 2.5,3.91 ± 2.9,4.35 ± 3.5,3.99 ± 2.9,3.99 ± 3
UniProt Q96IX5,0.875 ± 0.049,0.935 ± 0.11,0.936 ± 0.16,0.976 ± 0.15,0.909 ± 0.16,0.99 ± 0.14
UniProt Q9NUL5,0.948 ± 0.041,0.972 ± 0.048,0.921 ± 0.029,0.921 ± 0.057,0.908 ± 0.025,0.924 ± 0.035
RPRD1B (UniProt Q9NQG5),0.969 ± 0.12,0.943 ± 0.039,0.971 ± 0.049,0.993 ± 0.089,1.02 ± 0.034,0.854 ± 0.15
